This passage reports Potency results from PubChem BioAssay AID504832 (National Center for Advancing Translational Sciences (NCATS), 2011).

Each structure is given as a SMILES string. Out of some 310,000 compounds screened, about 18,000 (5.8%) were called active. A call without a number means that no potency is given here. Another 22% or so got no clear call; they are omitted. Calls follow the shape of the dose curve; as a rule, active = well fitted inhibition curve with a large enough effect; inconclusive = small, poorly fitted or top-dose-only effect, or another doubt; inactive = no such curve, though single readings can be large or run the other way. This excerpt belongs to a sample that is enriched for actives.
Potency is read from the fitted curve at half-maximal effect.

The nature of this test: Primary qHTS for delayed death inhibitors of the malarial parasite plastid, 48 hour incubation. Conditions: P. falciparum luciferase growth in erythrocytes; series mostly up to 28.7 µM. The gist of the method: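 In quantitative HTS format, infected erythrocytes bearing luciferase-reporter parasites were treated for a single generation at 37 C. Luminescence after adding detection reagent served as the growth measure.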
A general note: Quantitative high-throughput screening tests each substance at several concentrations.
With `CCOc1ccccc1OCC(=O)Nc1ccccc1C(=O)NC1CC1`, the Potency result was “inactive”.
Consider `CCOc1ccc(NC(=O)CN(C)C(=O)c2c(C)noc2C)cc1OCC`, for which the Potency result was “inactive”.
As for `COC(=O)C1=C(Nc2ccc(C)cc2)C=C(C)C(C(=O)OC)C1c1ccc(F)cc1` (configuration not stated), the figure is 3.7 µM (active); as for `O=S(=O)(c1ccccc1)N1CCC(c2ccccc2)CC1`, “inactive”; as for `O=C(CSc1nc2nccnc2c(=O)n1Cc1cccs1)Nc1ccccc1F`, 10.4 µM (active).
Consider `O=C(NNC(=O)c1cccnc1)Nc1ccccc1`, for which the Potency entry is “inactive”.
With `CN1CCN(C(=O)C(=O)c2cn(CC(=O)N3CCCC3)c3ccccc23)CC1`, the Potency result is “inactive”.
As for `Cc1cc(C)c(C#N)c(SCc2ccc3c(c2)OCO3)n1`, the Potency entry was “inactive”.
As for `COc1ccc(/C=C/C(=O)OCC(=O)Nc2cccc(Oc3ccccc3)c2)c(OC)c1`, the entry is “inactive”; as for `CCN(C(=O)CSc1nnnn1-c1ccccc1OC)C1CCS(=O)(=O)C1` (configuration not stated), “inactive”.
As for `COc1ccc(CNC(=O)COc2ccccc2C(=O)c2cnn(-c3ccccc3)c2)cc1OC`, the Potency entry is “inactive”.
Regarding `Cc1ccc(-c2cn(S(=O)(=O)c3cccc([N+](=O)[O-])c3)nc2N)cc1`, the Potency is 3.29 µM (active).
Take `O=C(CC1C(=O)NCCN1CC(c1ccccc1)c1ccccc1)NCC1CCOCC1` (configuration not stated): the Potency entry is “inactive”.
In the case of `Cc1ccc(Cn2c(C)c3cnn(CC(=O)NCc4ccccn4)c(=O)c3c2C)cc1`, the Potency result was “inactive”.
Take `COc1ccccc1CN1CCN(C(c2ccccc2)c2ccccc2)CC1`: the Potency is 13.1 µM (active).
In the case of `Cc1onc(C(=O)Nc2ccc3c(c2)OCO3)c1[N+](=O)[O-]` it was “inactive”.
As for `O=C(NCCc1ccccn1)c1nc(Cn2cc([N+](=O)[O-])cn2)no1`, the Potency result is “inactive”.
For `CCCOc1ccc(Cc2c(O)nc(SC)[nH]c2=O)cc1C`, the Potency entry was “inactive”.
As for `CCS(=O)(=O)N1CCN(C(=O)c2cccs2)CC1`, the entry is “inactive”.
Regarding `CCCCC(=O)Nc1nc(C)c(-c2csc(Nc3ccc(Cl)cc3)n2)s1`, the Potency is 4.65 µM (active).
On to `COc1ccc(NC(=O)CN(C)CC(=O)Nc2cccc(C(F)(F)F)c2)cc1`, for which the Potency result was “inactive”.
For the compound `CCN1/C(=C/c2ccc3ccc(C)cc3[n+]2CC)Sc2ccccc21`, the Potency is 1.17 µM (active).
As for `CCOc1cc(N2CCOCC2)c(OCC)cc1NC(=O)C1=NN(c2cccc(C)c2)C(=O)CC1`, the Potency entry is “inactive”.
For the compound `O=C(NCCNc1ccccc1[N+](=O)[O-])c1ccccc1F`, the Potency entry is “inactive”.
In the case of `COc1ccc(Cl)cc1C(=O)NCC#N`, the Potency result was “inactive”.
For `N#Cc1c(Cl)nc(-c2cccnc2)nc1-c1ccccc1`, the Potency entry is “inactive”.
Take `COc1ccc(N2CCN(C(c3cc4ccc(C)cc4[nH]c3=O)c3nnnn3C3CCCC3)CC2)cc1` (configuration not stated): the Potency was 1.85 µM (active).
With `CC12CCC(C(=O)N3CCN(c4ncccn4)CC3)(c3nc4ccccc4nc31)C2(C)C` (configuration not stated), the Potency is 11.7 µM (active).
`CCOC(=O)C1(Cc2cccc(OC)c2)CCCN(C(=O)CCSC)C1` (configuration not stated): the Potency result was “inactive”.
In the case of `CCC(C)(NC(=O)c1ccccn1)C(=O)NC1CCCCC1` (configuration not stated) it was “inactive”; in that of `O=C(Nc1cccc2cccnc12)c1cccc(Cl)c1`, “inactive”; in that of `O=C(Nc1c2c(nn1-c1cccc(Cl)c1)CS(=O)(=O)C2)c1cccs1`, “inactive”.
Regarding `Cc1nc(S(=O)(=O)c2ccc(Br)cc2)nc2c1CCC2`, the Potency entry is “inactive”.
In the case of `CCc1ccc2[nH]c(=O)c(Cc3ccccc3)c(O)c2c1` it was “inactive”; in that of `COCCn1c(SCc2nc3cc(OC)c(OC)cc3c(=O)[nH]2)nnc1-c1ccncc1`, “inactive”; in that of `Cc1oc2c(c1C(=O)N1CCOCC1)C(=O)c1ccccc1C2=O`, 4.15 µM (active).
With `O=C(Nc1ccccc1Cl)Nc1cccc2cccnc12`, the Potency entry was “inactive”.
In the case of `COc1ccc(C(=O)N2CCCC(C(=O)c3ccccc3OC)C2)cc1OC` (configuration not stated), the Potency result was “inactive”.
As for `CCOc1ccc(NC(=S)N2CCC(NC(=O)c3ccccc3)CC2)cc1`, the Potency entry was “inactive”.
Regarding `COc1ccc2c(C)c(CCC(=O)NC3CC3)c(=O)oc2c1C`, the Potency entry was “inactive”.
As for `CC(C)CCN1CCC(C)(NC(=O)c2ccccc2)C1=O` (configuration not stated), the Potency result was “inactive”.
Take `CC(C)N(Cc1ccccc1)C(=O)COC(=O)c1ccccc1SCC(=O)N1CCCC1`: the Potency entry is “inactive”.
As for `CC(Sc1nnc(-c2ccccc2F)n1C1CC1)C(N)=O` (configuration not stated), the entry is “inactive”; as for `Cc1occc(=O)c1OCc1ccc(F)cc1`, “inactive”; as for `Clc1nc(NC2CCCC2)nc(N2CCOCC2)n1`, “inactive”.
In the case of `Cc1ccc(NC(=O)Cc2nnc(SCC(=O)Nc3nncs3)n2C)cc1` it was “inactive”.
For `CCc1noc(C)c1C(=O)N1CCN(S(=O)(=O)c2cccc(C(F)(F)F)c2)CC1`, the Potency entry is “inactive”.
For the compound `Cc1onc(C(=O)NN)c1C(=O)N1CCN(C(c2ccccc2)c2ccccc2)CC1`, the Potency was 5.86 µM (active).
`Cc1c(C(=O)N2CCCC2)c(S(=O)(=O)NCC(C)c2ccccc2)c(C)n1C` (configuration not stated): the Potency result was “inactive”.
As for `COc1ccc(N2CCN(C(=O)Cn3cnc4sc(C)c(S(=O)(=O)N5CCOCC5)c4c3=O)CC2)cc1`, the Potency result was “inactive”.
`CN(Cc1cccs1)C(=O)CN1C(=O)c2ccccc2S1(=O)=O`: the Potency result was “inactive”.
`CCC1CCC2(CC1)NC(=O)N(CC(=O)Nc1ccc(OC)cc1)C2=O` (configuration not stated): the Potency entry is “inactive”.
As to `O=C(CN(CC1CCCO1)C(=O)CNS(=O)(=O)c1ccc(Cl)cc1)NCc1ccccc1` (configuration not stated), the Potency entry is “inactive”.
In the case of `CCN(C(=O)COC(=O)c1sccc1C)c1c(N)n(Cc2ccccc2)c(=O)[nH]c1=O` it was “inactive”; in that of `CCN(C(=O)COC(=O)c1c(C)nn(-c2ccccc2)c1Cl)c1c(N)n(Cc2ccccc2)c(=O)[nH]c1=O`, 10.4 µM (active).
For `CCN(C(=O)COC(=O)CCOc1cccc(C)c1)c1c(N)n(Cc2ccccc2)c(=O)[nH]c1=O`, the Potency result was “inactive”.
With `Cc1ccccc1NC(=O)Cc1nc(COC(=O)c2cccnc2Cl)cs1`, the Potency entry is “inactive”.
`O=C(CCNC(=O)c1ccc([N+](=O)[O-])cc1)NC1CCCCC1`: the Potency entry is “inactive”.
As to `CCOc1cc(C(=S)N2CCOCC2)ccc1OS(=O)(=O)c1ccc(Br)cc1`, the Potency result is “inactive”.
In the case of `COc1cc(OC)c(C(=S)N2CCCC2)cc1OC` it was “inactive”; in that of `COC(=O)[C@@H](Cc1ccccc1)NC(=O)NCCc1ccccc1`, “inactive”; in that of `Cc1ccccc1CSCCNC(=O)c1ccc(N(C)S(=O)(=O)c2ccccc2)cc1`, “inactive”.
Take `Cc1ccccc1CSCCNC(=O)c1ccc(Cl)c(S(=O)(=O)N2CCOCC2)c1`: the Potency was 11.7 µM (active).
As for `O=C(NCCSCc1ccccc1)c1ccc(Cl)c(S(=O)(=O)N2CCOCC2)c1`, the Potency is 10.4 µM (active).
For the compound `O=C(NCc1cccnc1)c1cc(S(=O)(=O)N2CCOCC2)c(Cl)cc1Cl`, the Potency entry was “inactive”.
On to `Cc1ccc(C(=O)Nc2ncccc2C)cc1S(=O)(=O)N1CCOCC1`, for which the Potency result is “inactive”.
Turning to `Cc1ccc(NC(=O)CCCNC(=O)c2ccc(Cl)cc2)cc1S(=O)(=O)N1CCOCC1`, the Potency entry was “inactive”.
